# BAZ2B block: qHTS Assay for Inhibitors of BAZ2B. Potency, µM (titrated, usually from 114 µM), without a hit: at the highest dose activity change, negative = inhibition, actives largely listed as inhibitors. AlphaScreen BAZ2B-H3K14Ac peptide displacement. actives 4.4% (n = 360,000). Bromodomain adjacent to zinc finger domain protein 2B (Homo sapiens), Q9UIF8; further: on the % scale 0 is the no-effect control and ±100 the full control effect; nearly all actives have a fitted effect of over 60% in size
#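 AlphaScreen displacement of biotin-H3(5-23)K14Ac peptide (50 nM final) from BAZ2B (50 nM final) in PBS pH 7.4, 0.01% Tween-20; complex preformed 30 min RT, then compounds (top 110 uM) 30 min RT, beads 20 min dark.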
# L3MBTL1 block: qHTS Assay for the Inhibitors of L3MBTL1. Lethal(3)malignant brain tumor-like protein 1 (Homo sapiens), Q9Y468. AlphaScreen L3MBTL1–H3K9me1 peptide binding. Potency, µM (highest dose often 57.1 µM), for the others: at the highest dose activity, negative = inhibition, most hits filed as inhibitors. actives 0.66% (n = 230,000); further: on the % scale 0 is the no-effect control and ±100 the full control effect; nearly all actives have a fitted effect of over 60% in size
#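 L3MBTL1 50 nM + b-AHA-H3(1-15)K9me1 75 nM, 30 min RT; compound added, 30 min RT; streptavidin donor/Ni-chelate acceptor beads 10 ug/mL each final, 30 min RT dark; AlphaScreen read.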
# JMJD2A Tudor: qHTS Assay for Inhibitors of JMJD2A-Tudor Domain; Lysine-specific demethylase 4A (Homo sapiens), O75164; AlphaScreen JMJD2A-Tudor / H3K4me3 peptide binding; Potency, µM (top dose mostly 114 µM), for inactives: top-dose activity change, negative = inhibition, most hits filed as inhibitors; actives 4.4% (n = 390,000); AID 504339, 2011; further: on the % scale 0 is the no-effect control and ±100 the full control effect; nearly all actives have a fitted effect of over 50% in size
# Sfp PPTase inh: qHTS Assay for Inhibitors of Bacillus subtilis Sfp phosphopantetheinyl transferase (PPTase). Biochemical Sfp PPTase activity, qHTS. Potency, µM, inactives show largest response in the series, negative = inhibition, most hits filed as inhibitors. actives 3.5% (n = 310,000). AID 1490, 2009;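 further: the enzyme is Sfp with the accession as filed and its product quenches rhodamine fluorescence; 0% = enzyme reaction without inhibitor and -100% = no enzyme wells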
#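 Sfp 15 nM + cpd, 15 min RT; start w/ rhodamine-CoA 5 uM, BHQ-2-YbbR 12.5 uM (final); 50 mM Hepes pH 7.6, 10 mM MgCl2, 0.01% NP-40, 0.01% BSA; read 525/598 nm at 0 and 30 min.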
# HP1b binding inh: HTS for Inhibitors of HP1-beta Chromodomain Interactions with Methylated Histone Tails | AlphaScreen HP1-beta / biotin-H3K9me3 peptide binding | Potency, µM (top dose mostly 114 µM), inactives show at the top dose activity change, negative = inhibition, hits mostly inhibitors | actives 0.56% (n = 390,000); further: nearly all actives have a fitted effect of over 70% in size
#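 Compound inhibition of the preformed complex between 50 nM HP1-beta and 50 nM biotinylated H3K9me3 peptide was read by AlphaScreen. Buffer was PBS pH 7.4 with 0.01% Tween-20. Incubations ran 30 min at room temperature, with 10 ug/mL donor/acceptor beads.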
# G9a inh: qHTS Assay for Inhibitors of Histone Lysine Methyltransferase G9a | Potency, µM (highest dose often 102 µM), for inactives: top-dose activity, negative = inhibition, actives largely listed as inhibitors | Histone-lysine N-methyltransferase EHMT2 (Homo sapiens), Q96KQ7 | actives 8.8% (n = 350,000) | AID 504332, 2011 | G9a H3K9 monomethylation, AlphaScreen, 2 h; further: on the % scale 0 is the no-effect control and ±100 the full control effect; nearly all actives have a fitted effect of over 75% in size
#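 Methyltransferase reactions run at room temperature for 2 h (20 nM enzyme, 500 nM biotin-H3K9 peptide, 20 uM SAM) after a 15 min compound preincubation; product detected by AlphaScreen beads and anti-H3K9me1 antibody.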
# * hit, by the source's call; ? = inconclusive; nt = no result given; ! = repeats disagree; [ ] = another dose, or the depositor's remark. Most compounds without a hit are left out; they make up all but 12% or so of the library. The call rests on the fitted dose curve; in most records, active means well fitted curve in the direction sought with a large enough effect; inconclusive means small, poorly fitted or top-dose-only effect, or another doubt; inactive means no such curve, though single readings can be large; an effect the other way counts as inactive or inconclusive. Potency means the concentration at half of the fitted maximal effect.
SMILES,BAZ2B block,L3MBTL1 block,JMJD2A Tudor,Sfp PPTase inh,HP1b binding inh,G9a inh
C=CCn1c(-c2sccc2C)n[nH]c1=S,-4%,4%,7.1µM*,2%,23%,7.9µM*
COCCN(C(=O)COC(=O)C1CCC(C(C)(C)C)CC1)c1c(N)n(Cc2ccccc2)c(=O)[nH]c1=O (centres undefined),1%,11%,-15%,nt,21%,32µM*
O=C(CN1CCN(CCN2C(=O)c3cccc4cccc(c34)C2=O)CC1)c1ccc(F)cc1,-6%,-13%,-26%,-13%,31%,1.6µM*
COc1ccc(Cl)cc1NC(=O)Cn1cc(S(=O)(=O)Cc2cccc(Cl)c2)c2ccccc21,1%,nt,-17%,nt,9%,-15%[59 µM]
CCCCN(C(=O)CSc1nnc(-c2ccc(OC)cc2)n1C(C)C)c1c(N)n(Cc2ccccc2)c(=O)[nH]c1=O,-28%,-6%,-14%,16%,32%,10µM*
CCN1CCN(C(=O)C(=O)c2cn(CC(=O)N3CCCC3)c3ccccc23)CC1,-5%,nt,-15%,6%,24%,-5%
CCOC(=O)c1cc(-c2ccc(/C=C3/C(=O)NC(=O)C(C#N)=C3C)o2)ccc1Cl,50µM*,?,56µM*,50µM*,40µM*,35µM*
CCNC(=S)N/N=C1\C(=O)c2cccc3cccc1c23,-10%,nt,-17%,6%,-2%,3%[59 µM]
COc1ccc(NC(=O)C2=CC(c3cccs3)=NS(=O)(=O)N2C)cc1,-27%,-6%,?,18%,5%,-12%
C#CCOCCOCCOCCNc1nc(N2CCN(C(=O)[C@H](CCCCN)n3cc(CN)nn3)CC2)nc(N2CCN(C(=O)[C@H](CCC(=O)O)n3cc([C@@H](N)CCCCN)nn3)CC2)n1,nt,15%,89µM*,nt,32%,nt
CCc1ccc(/C=N/N2CCN(c3ccccn3)CC2)cc1,-24%,-20%,-27%,13%,25%,-28%
COc1ccc(CNCCc2ccc(Cl)cc2)cc1OCc1ccccc1,56µM*,nt,40µM*,-29%,?,10µM*
FC(c1nc2ccccc2[nH]1)C(F)(F)F (centres undefined),-17%,-11%,-12%,1%,34%,31%
N#CC1=C(N)NC(SCC(=O)c2ccc(Cl)cc2)=C(C#N)C12CCCC2,14%,nt,-31%,50µM*,-3%,?
COc1ccc(-c2cc(=O)c3c(O)cc(O)c(-c4cc(-c5cc(=O)c6c(O)cc(O)cc6o5)ccc4OC)c3o2)cc1,nt,nt,nt,7%,nt,nt
CC(C)CN(C(=O)COC(=O)CCC(=O)c1ccc(Cl)cc1)c1c(N)n(Cc2ccccc2)c(=O)[nH]c1=O,5%,7%,-20%,nt,-13%,-13%
O=c1oc2ccccc2cc1-c1nc2c(s1)CCc1ccccc1-2,47%,54%,66%[57.1 µM],7.9µM*,87%[57 µM],-19%[59 µM]
COc1ccc(NC(=O)CN(C)CC(=O)Nc2ccc3c(c2)CCC3)cc1,-22%,-4%,-17%,17%,16%,-19%
CCCc1cc(C(=O)OCC(=O)N(CCC)c2c(N)n(Cc3ccccc3)c(=O)[nH]c2=O)sc1C,4%,-6%,-8%,nt,13%,12%[0.501 µM]
COc1ccccc1CN1CCSCC1,50µM*,nt,6.3µM*,-9%,71µM*,?
CCN(Cc1ccccc1)C1CCN(Cc2ccccc2)CC1,-24%,nt,-6%,5%,29%,71µM*
COc1ccc(NC(=O)CSc2ccccn2)cc1OC,-12%,nt,-4%,0%,27%,-45%[59 µM]
Cn1c(SCCCC(=O)c2ccc(F)cc2)nnc1-c1ccncc1,15%,6%,-16%,-3%,24%,7%[2.33 µM]
COC(=O)c1ccc(/C=N\N2CCN(c3ccccc3)CC2)cc1,-8%,-5%,-18%,22%,25%,0%
CCOc1ccc(/C=C/C(=O)Nc2sc3c(c2C(=O)OC)CCC3)cc1,2%,nt,-3%,nt,25%,-42%[59 µM]
SMILES,BAZ2B block,L3MBTL1 block,JMJD2A Tudor,Sfp PPTase inh,HP1b binding inh,G9a inh
O=C(COC(=O)/C=C/c1ccc(Br)o1)NC1CCCCC1,?,?,79µM*,nt,8%,2%[12.7 µM]
Cc1ccc2oc(C(=O)NCC(c3ccc(Cl)cc3)N3CCOCC3)c(C)c2c1 (centres undefined),-22%,nt,-25%,nt,51%,-1%[59 µM]
COc1cc(OC)c(-n2cc(-c3ccc(OC)c(OC)c3)[nH]c2=S)cc1Cl,-24%,nt,?,-12%,-7%,32µM*
COC(=O)C1=C(C)OC(N)=C(C#N)C1c1ccco1 (centres undefined),2%,-3%,-2%,5%,41%,-16%[59 µM]
Cc1cccc(N2CCN(C(=O)c3c4c(nc5ccccc35)C(=O)N(C3CCCCC3)C4)CC2)c1C,-31%,nt,?,nt,39%,-3%[59 µM]
N[C@@H](Cc1ccccc1)C(=O)N1CCC(C(=O)N[C@@H](CCC(=O)O)C(=O)O)CC1,1%,nt,18µM*,-3%,19%,79µM*
O=C(CNCC1CCCCC1)Nc1ccc(OC(F)(F)F)cc1,50µM*,26%,3.5µM*,-11%,-25%,8.9µM*
CCc1ccc(CNC(=O)C2CCCN(c3nnc(C)c4c(C)n(-c5ccc(OC)cc5)nc34)C2)cc1 (centres undefined),-28%,nt,?,nt,-14%,10µM*
Cc1ccc(C)c(C(=O)CSc2n[nH]c(-c3ccncc3)n2)c1,-4%,-5%,89µM*,-9%,29%,-1%
O=C(O)c1ccccc1C(=O)Nc1ccccc1NC(=O)c1ccccc1C(=O)O,nt,nt,10%,nt,42%,nt
CC1CCN(C(=O)c2ccc3c(c2NCCO)C(=O)c2ccccc2C3=O)CC1,32µM*,nt,45µM*,-16%,?,?
COc1cc2c(ccc3cc(OC)c(OC)c(O)c32)cc1O,7.1µM*,nt,10µM*,-7%,?,?
O=C(Cn1c(=O)n(Cc2ccco2)c(=O)c2c3c(sc21)CCCC3)Nc1ccccc1,-1%,-10%,-11%[11.4 µM],?,?,-16%[59 µM]
COc1cccc(N2CCN(C(=O)c3ccccc3SCC(=O)NCc3ccco3)CC2)c1,-38%,-6%,-36%,nt,40%,-2%[12.7 µM]
COc1cccc(Nc2nc3c(S(=O)(=O)c4cc(C)ccc4C)nnn3c3ccsc23)c1,-12%,nt,-10%,nt,22%,-32%[59 µM]
Cc1ccc(-n2c(Cc3cccs3)nnc2SCC(=O)Nc2ccc(F)c(F)c2)cc1,1%,nt,-8%,4%,26%,-51%[59 µM]
CCc1ccccc1NC(=O)c1sc2nc3n(c(=O)c2c1C)CCC3,-31%,nt,-23%,nt,28%,-29%[59 µM]
CCC(C)(C)c1nnc(NC(=O)C2CCN(C(=O)c3ccco3)CC2)s1,?,nt,35µM*,-101%,?,1.8µM*
CC(=O)Nc1ccc(C)cc1,-5%,-1%,-12%,nt,53%,0%[0.501 µM]

# Screening data deposited in PubChem by National Center for Advancing Translational Sciences (NCATS).
